Compound activity as filed in PubChem.
Most compounds without a hit are left out; they make up all but 1.6% or so of the library.
PABP1 MLLE inh: inhibitors of PABP1 MLLE–PAM2 peptide binding, primary screen, biochemical, fluorescence polarization, FITC-PAM2, GST-MLLE; inhibition, % at 20 µM; hit rate 0.36% among 360,000; in the data active means inhibition above about 35%, passing the limit was not always enough;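 further: plate controls were DMSO wells with GST-MLLE for no effect and wells lacking GST-MLLE protein for full effect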
Target sequence (P11940 whole entry, looked up): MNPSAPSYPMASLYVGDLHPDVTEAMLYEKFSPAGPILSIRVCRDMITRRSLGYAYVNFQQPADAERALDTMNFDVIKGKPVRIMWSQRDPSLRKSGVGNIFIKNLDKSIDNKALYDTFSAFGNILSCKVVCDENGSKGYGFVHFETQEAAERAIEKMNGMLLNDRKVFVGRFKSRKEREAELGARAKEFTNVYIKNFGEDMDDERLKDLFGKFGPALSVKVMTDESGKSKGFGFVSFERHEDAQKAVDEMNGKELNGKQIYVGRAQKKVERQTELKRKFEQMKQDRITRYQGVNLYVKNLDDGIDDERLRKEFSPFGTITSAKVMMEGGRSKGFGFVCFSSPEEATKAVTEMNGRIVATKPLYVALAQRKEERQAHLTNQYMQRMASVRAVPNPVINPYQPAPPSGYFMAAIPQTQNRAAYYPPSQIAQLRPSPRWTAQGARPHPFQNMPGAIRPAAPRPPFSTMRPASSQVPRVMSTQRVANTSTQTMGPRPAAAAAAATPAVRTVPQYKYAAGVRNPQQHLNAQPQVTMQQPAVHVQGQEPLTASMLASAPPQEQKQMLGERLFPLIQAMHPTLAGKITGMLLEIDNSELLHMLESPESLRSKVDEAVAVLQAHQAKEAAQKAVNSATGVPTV
PABP FP inh: PABP poly(A) RNA binding inhibitors, primary screen, biochemical, fluorescence polarization, uHTS; Polyadenylate-binding protein 1 (Homo sapiens), P11940; calls only at 35 µM; hit rate 1% among 290,000; AID 2014, 2009;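 further: calls also rest on retests at 20 µM and on dose response follow-up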
eIF4H inh: human eIF4H binding inhibitors, primary screen, translation initiation inhibitor project, biochemical, uHTS, fluorescence polarization; Eukaryotic translation initiation factor 4H (Homo sapiens), Q15056; eIF4H fluorescence polarization binding assay; inhibition, % at 35 µM; hit rate 0.94% among 290,000;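 further: calls also rest on retests at 20 µM and on dose response follow-up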
PERK inhibitor: block of dimerizer-induced PERK translation repression, primary screen, PERK inhibitor project, CHO PERK-DD cells, SEAP luminescence, HTS | hit rate 0.17% among 220,000 | Eukaryotic translation initiation factor 2-alpha kinase 3 (Homo sapiens), Q9NZJ5 | CHO PERK-DD fusion, SEAP luminescence translation reporter | inhibition, % at 5.6 µM;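 active means inhibition above the mean inhibition of all tested compounds plus 3 SD, set separately per screening campaign, cut at about 2.9% in these data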;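 further: PERK kinase domain activated by AP20187 dimerizer at 100 nM; 0% = DMSO with dimerizer and 100% = rapamycin at 8.4 µM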
eIF4E 4G PPI: eIF4E–eIF4G protein interaction inhibitors, primary screen, biochemical, uHTS, TR-FRET, eIF4GI fragment. inhibition, % at 21.7 µM. hit rate 0.37% among 220,000. TR-FRET eIF4E-eIF4GI(517-606) binding, 2 h;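 active means inhibition above about 30%, limit read from the data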;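 further: 0% = full FRET control wells and 100% = background wells lacking eIF4GI fragment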
Numbers without * were called inactive; i = inactive; ? = inconclusive; / = no result shown; + = active, no number. Unless noted, how the calls were made is not given here.

SMILES	PABP1 MLLE inh	PABP FP inh	eIF4H inh	PERK inhibitor	eIF4E 4G PPI
Cc1ccc(Nc2nc(N)[nH]c(=O)c2N=O)cc1	20	+	?	1	-2
Cc1cc(C)n(-c2cccc3cccnc23)n1	-8	i	-3	2	3
O=C1CCn2c1c(O)c1ccccc1c2=O	45*	/	/	/	/
O=C1N=c2ccccc2=C1c1sc(Nc2cccc(O)c2)nc1O	-17	+	59*	/	/
CC[C@@]1(O)C(=O)OCc2c1cc1n(c2=O)Cc2cc3c(CN(C)C)c(O)ccc3nc2-1	199	/	/	/	/
N#CNc1nc(O)cc(=O)[nH]1	3	i	48	1	-4
CC(=O)Nc1ccc(/C=N/NC(=O)c2cc(-c3ccco3)nc3ccccc23)cc1	7	i	7	0	2
Cc1ccc(S(=O)(=O)CCC(=O)Nc2cccc(C)c2)cc1	-14	i	-5	0	-6
NC(=O)N/N=C/c1cn(-c2ccccc2)nc1-c1ccccc1	-6	i	2	0	1
Cc1c(Cl)cccc1NC(=S)NCCc1ccc(Cl)cc1	10	i	-11	/	/
COC(=O)c1scc(C)c1N1C(=O)c2ccccc2C1=O	-10	i	1	2.9*	-2
CC(=O)N(C)c1nc(N)n(-c2ccccc2)n1	-3	i	2	1	-1
Cc1cc(C)cc(NC(=O)c2ccccc2CC[N+](=O)[O-])c1	4	i	-8	-1	76*
CCC1C(=O)C(C)(C)C(=O)OC1c1ccc([N+](=O)[O-])cc1 (centres undefined)	7	+	110*	/	/
O=C(O)c1cc(-c2cc3ccccc3o2)nn1-c1ccccc1	-3	i	10	1	1
CC[N+](C)(C)CC/C=C1/c2ccccc2Sc2ccc(Cl)cc21	0	i	-3	1	86*
CC(NC(=O)COC(=O)c1cccc(S(=O)(=O)N2CCCC2)c1)c1ccccc1 (centres undefined)	-4	/	/	/	/
O=c1c2c3c(sc2n2c(=S)[nH]nc2n1-c1ccccc1)CCC3	-66	i	-5	0	38*
O=C(/C=C/c1ccco1)N1CCN(c2ncccn2)CC1	68*	i	44	1	23
O=C(COc1ccc(Cl)cc1Br)NC(=O)NC1CCCC1	5	/	/	/	/
O=c1[nH][nH]c(=S)n1C1CCCCC1	/	i	-6	1	44*
COc1ccc2c(C)cc3n[nH]c(=S)n3c2c1	-7	i	-11	1	33*
COc1ccccc1NS(=O)(=O)c1cccc(-n2c(O)c(C=Nc3ccccc3C(=O)O)c3ccccc3c2=O)c1	-3	i	17	0	4
Cc1nn(-c2ccccc2)c(Oc2ccccc2)c1C=O	-14	+	+	0	4
CCOc1ccc(NC(=O)CN2C(=O)COc3ccccc32)cc1	-11	i	-5	/	/
SMILES	PABP1 MLLE inh	PABP FP inh	eIF4H inh	PERK inhibitor	eIF4E 4G PPI
O=C1/C(=C\c2ccco2)SC(=S)N1C1CCCCC1	/	i	57*	/	/
CCC(=O)Nc1nc(C)c(-c2csc(Nc3cccc(C(=O)O)c3)n2)s1	14	i	-5	1	3
COc1cc(C(=O)N/N=C/c2ccc3c(c2)c2ccccc2n3C)ccc1O	5	i	9	/	/
CCC(=O)Nc1ccc(Cl)c(NC(=S)NC(=O)COc2ccc(Cl)cc2)c1	15	i	-3	0	2
Cc1ccc2c(CN3CCCc4ccccc43)cc(=O)oc2c1C	-25	+	34*	0	6
O=C1CC(c2ccco2)CC(O)=C1C=Nc1cc(Cl)ccc1O (centres undefined)	8	+	92*	2	-1
CCOC(=O)c1[nH]c2ccccc2c1NC(=S)Nc1cccc(C)c1C	41*	i	-1	0	1
O=C(O)c1ccc(-n2cccc2/C=C2/NC(=O)N(c3cccc(Cl)c3)C2=O)cc1	-1	i	92	1	38*
Cc1sc2nc(COC(=O)c3ccc(Cl)c(N)c3)[nH]c(=O)c2c1C	-21	+	74*	-1	4
Cc1ccc(S(=O)(=O)CC(=O)Nc2cccc(C)n2)cc1	10	i	-2	/	/
O=C(O)Cc1ccc(NC(=O)c2ccc3c(c2)C(=O)N(Cc2ccco2)C3=O)cc1	18	+	100*	/	/
CCOC(=O)N1CCc2c(sc(NC(=O)c3ccc(S(=O)(=O)N4CCCC4)cc3)c2C#N)C1	-84	i	13	1	1
CCN(CC(=O)Nc1ccc(C(=O)OC)cc1)C1CCCCC1	-10	i	3	/	/
CCOC(=O)C1=CCN(S(=O)(=O)c2ccccc2F)C1c1ccccc1 (centres undefined)	-3	/	/	/	/
N#Cc1c2c(c(NCCCN3CCOCC3)n3c1nc1ccccc13)CCC2	-4	+	93*	-2	1
O=P(NC1CCCCC1)(c1ccccc1)c1ccccc1	-11	/	/	/	/
COc1cccc(CNC(=O)Cc2ccc(S(=O)(=O)N3CCOCC3)s2)c1	-36	/	/	/	/
Cc1cc2cc(C(c3nnnn3Cc3ccccc3)N3CCc4ccccc43)c(=O)[nH]c2cc1C (centres undefined)	4	i	-4	-1	-30
O=C(O)c1ccc2c(c1)C1C=CCC1C(c1cc3c(cc1Br)OCO3)N2 (centres undefined)	16	i	2	0	2
CSc1ccccc1C(=O)Nc1ccccc1C	6	i	3	1	2
COc1ccc(Cl)cc1-c1cc(C(=O)Nc2ccc(C(C)(C)C)cc2)[nH]n1	10	/	/	/	/
O=C(c1cccc(C(=O)N2CCN(c3ncccn3)CC2)c1)N1CCN(c2ncccn2)CC1	6	i	-12	1	6
CC1(OC(=O)c2ccc(Cl)nc2)C(=O)C=C2C=C3CCCN3C=C2C1=O (centres undefined)	-3	+	101*	/	9
CCN(CC)CC#CC(O)(c1ccccc1)c1ccccc1	0	i	-7	0	0
CCCCCCCCNC(=O)c1cccnc1SCC(=O)Nc1ccc(OC)cc1OC	-5	+	64*	1	0
COc1cc(C2C(C#N)=C(N)Oc3cc(C)oc(=O)c32)cc2c1OCO2 (centres undefined)	-21	+	69*	1	2
CC(C)(C)c1nnc(NC(=S)Nc2ccccc2)s1	43*	?	?	0	-2
